Active and inactive are the calls of the source.

The test system of assay [1] is PRMT1 (protein arginine N-methyltransferase 1). Kind of assay: PRMT1 binders on small-molecule microarrays, primary screen, biochemical, small-molecule microarray, 635 nm fluorescence (AID 1088).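 Further: binding of Prmt1 protein to compounds spotted on small-molecule microarray slides.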 To be noted: small-molecule microarray binding, higher = more signal.
A short description of assay [2]: yeast growth modulation, basal conditions, primary screen, YJM789 clinical isolate, OD600, 24 h (AID 1089).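 Further: growth of clinical yeast isolate S. cerevisiae YJM 789 seeded 1000 cells per well; test concentration not given here.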 To be noted: S. cerevisiae YJM789 growth, higher = more signal, called active from +8 up or from −8 down.
The nature of assay [3]: fission yeast growth modulation, primary screen, strain 972, OD600, 24 h, no modulator (AID 1090).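 Further: basal condition with compound alone and no growth modifier present; test concentration not given here.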 Particulars: S. pombe 972 growth, higher = more signal, called active from +8 up or from −8 down.
The nature of assay [4]: S. cerevisiae growth modulation with rapamycin, primary screen, strain BY4716, OD600, 96 h (AID 1091). Further: test concentration not given here. Particulars: higher = more signal, called active from +8 up or from −8 down.
The target of assay [5] is Torsin-1A-interacting protein 2 (Homo sapiens) (UniProt Q8NFQ8). The experiment in a line: LULL1 binders on small-molecule microarray, primary screen, cell lysate, human LULL1 lysate, 635/667 nm fluorescence (AID 1092).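 Further: probe is lysate of COS7 cells overexpressing human LULL1; score merges per-feature 667 nm fluorescence with signal-to-noise.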 To be noted: hLULL1 lysate binding, 635 nm fluorescence, higher = more signal.
Sequence of Torsin-1A-interacting protein 2 (Homo sapiens) (Q8NFQ8 whole entry, looked up): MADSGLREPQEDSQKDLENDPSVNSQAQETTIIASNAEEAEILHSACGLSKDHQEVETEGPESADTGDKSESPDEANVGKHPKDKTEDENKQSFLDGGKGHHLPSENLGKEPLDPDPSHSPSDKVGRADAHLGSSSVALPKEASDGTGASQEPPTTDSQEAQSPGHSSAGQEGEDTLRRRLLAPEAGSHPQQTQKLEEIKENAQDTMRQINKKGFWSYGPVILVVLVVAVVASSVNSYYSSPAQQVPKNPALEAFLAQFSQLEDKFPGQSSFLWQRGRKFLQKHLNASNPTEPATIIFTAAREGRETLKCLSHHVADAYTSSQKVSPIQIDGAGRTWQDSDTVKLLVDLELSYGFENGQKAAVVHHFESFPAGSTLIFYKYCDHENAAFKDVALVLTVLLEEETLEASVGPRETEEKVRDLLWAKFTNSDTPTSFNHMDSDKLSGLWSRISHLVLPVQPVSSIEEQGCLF
Assay [6] in a line: E. coli growth modulation, two-sided OD650, primary screen, E. coli filamentation project, strain DRC41, 24 h (AID 1093).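 Further: MC1000 strain lacking acrAB efflux and sulA so SOS filamentation is blocked; test concentration not given here.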 Particulars: OD650, 24 h, higher = more signal, called active from +8 up or from −8 down.
The nature of assay [7]: small-molecule microarray binders of probe aLefty2, primary screen, biochemical, biotinylated probe, 635/667 nm fluorescence (AID 1094).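 Further: score merges spot fluorescence near 667 nm with spot signal-to-noise ratio.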 To be noted: higher = more signal.
The test system of assay [8] is Noggin (protein binding on small-molecule microarray). Kind of assay: Noggin binders on small-molecule microarray, primary screen, biochemical, 635/667 nm fluorescence (AID 1095).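 Further: score merges 667 nm feature fluorescence with signal to noise over triplicate slides.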 To be noted: 635 nm fluorescence, higher = more signal.
Assay [9] addresses Neurogenic locus notch homolog protein 3 (Homo sapiens) (UniProt Q9UM47). Kind of assay: NOTCH3 binders on small-molecule microarray, primary screen, biochemical, 635/667 nm fluorescence (AID 1096). Particulars: NOTCH3 binding, 635 nm fluorescence, higher = more signal.
Assay [10] in a line: small-molecule microarray binders of probe aEGFR, primary screen, biochemical, biotinylated probe, 635/667 nm fluorescence (AID 1097).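 Further: probe is a biotinylated anti-EGFR antibody binding compounds printed on slides; score combines fluorescence near 667 nm and signal to noise of each spot.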 To be noted: higher = more signal.

Sequence of Neurogenic locus notch homolog protein 3 (Homo sapiens) (Q9UM47 whole entry, looked up): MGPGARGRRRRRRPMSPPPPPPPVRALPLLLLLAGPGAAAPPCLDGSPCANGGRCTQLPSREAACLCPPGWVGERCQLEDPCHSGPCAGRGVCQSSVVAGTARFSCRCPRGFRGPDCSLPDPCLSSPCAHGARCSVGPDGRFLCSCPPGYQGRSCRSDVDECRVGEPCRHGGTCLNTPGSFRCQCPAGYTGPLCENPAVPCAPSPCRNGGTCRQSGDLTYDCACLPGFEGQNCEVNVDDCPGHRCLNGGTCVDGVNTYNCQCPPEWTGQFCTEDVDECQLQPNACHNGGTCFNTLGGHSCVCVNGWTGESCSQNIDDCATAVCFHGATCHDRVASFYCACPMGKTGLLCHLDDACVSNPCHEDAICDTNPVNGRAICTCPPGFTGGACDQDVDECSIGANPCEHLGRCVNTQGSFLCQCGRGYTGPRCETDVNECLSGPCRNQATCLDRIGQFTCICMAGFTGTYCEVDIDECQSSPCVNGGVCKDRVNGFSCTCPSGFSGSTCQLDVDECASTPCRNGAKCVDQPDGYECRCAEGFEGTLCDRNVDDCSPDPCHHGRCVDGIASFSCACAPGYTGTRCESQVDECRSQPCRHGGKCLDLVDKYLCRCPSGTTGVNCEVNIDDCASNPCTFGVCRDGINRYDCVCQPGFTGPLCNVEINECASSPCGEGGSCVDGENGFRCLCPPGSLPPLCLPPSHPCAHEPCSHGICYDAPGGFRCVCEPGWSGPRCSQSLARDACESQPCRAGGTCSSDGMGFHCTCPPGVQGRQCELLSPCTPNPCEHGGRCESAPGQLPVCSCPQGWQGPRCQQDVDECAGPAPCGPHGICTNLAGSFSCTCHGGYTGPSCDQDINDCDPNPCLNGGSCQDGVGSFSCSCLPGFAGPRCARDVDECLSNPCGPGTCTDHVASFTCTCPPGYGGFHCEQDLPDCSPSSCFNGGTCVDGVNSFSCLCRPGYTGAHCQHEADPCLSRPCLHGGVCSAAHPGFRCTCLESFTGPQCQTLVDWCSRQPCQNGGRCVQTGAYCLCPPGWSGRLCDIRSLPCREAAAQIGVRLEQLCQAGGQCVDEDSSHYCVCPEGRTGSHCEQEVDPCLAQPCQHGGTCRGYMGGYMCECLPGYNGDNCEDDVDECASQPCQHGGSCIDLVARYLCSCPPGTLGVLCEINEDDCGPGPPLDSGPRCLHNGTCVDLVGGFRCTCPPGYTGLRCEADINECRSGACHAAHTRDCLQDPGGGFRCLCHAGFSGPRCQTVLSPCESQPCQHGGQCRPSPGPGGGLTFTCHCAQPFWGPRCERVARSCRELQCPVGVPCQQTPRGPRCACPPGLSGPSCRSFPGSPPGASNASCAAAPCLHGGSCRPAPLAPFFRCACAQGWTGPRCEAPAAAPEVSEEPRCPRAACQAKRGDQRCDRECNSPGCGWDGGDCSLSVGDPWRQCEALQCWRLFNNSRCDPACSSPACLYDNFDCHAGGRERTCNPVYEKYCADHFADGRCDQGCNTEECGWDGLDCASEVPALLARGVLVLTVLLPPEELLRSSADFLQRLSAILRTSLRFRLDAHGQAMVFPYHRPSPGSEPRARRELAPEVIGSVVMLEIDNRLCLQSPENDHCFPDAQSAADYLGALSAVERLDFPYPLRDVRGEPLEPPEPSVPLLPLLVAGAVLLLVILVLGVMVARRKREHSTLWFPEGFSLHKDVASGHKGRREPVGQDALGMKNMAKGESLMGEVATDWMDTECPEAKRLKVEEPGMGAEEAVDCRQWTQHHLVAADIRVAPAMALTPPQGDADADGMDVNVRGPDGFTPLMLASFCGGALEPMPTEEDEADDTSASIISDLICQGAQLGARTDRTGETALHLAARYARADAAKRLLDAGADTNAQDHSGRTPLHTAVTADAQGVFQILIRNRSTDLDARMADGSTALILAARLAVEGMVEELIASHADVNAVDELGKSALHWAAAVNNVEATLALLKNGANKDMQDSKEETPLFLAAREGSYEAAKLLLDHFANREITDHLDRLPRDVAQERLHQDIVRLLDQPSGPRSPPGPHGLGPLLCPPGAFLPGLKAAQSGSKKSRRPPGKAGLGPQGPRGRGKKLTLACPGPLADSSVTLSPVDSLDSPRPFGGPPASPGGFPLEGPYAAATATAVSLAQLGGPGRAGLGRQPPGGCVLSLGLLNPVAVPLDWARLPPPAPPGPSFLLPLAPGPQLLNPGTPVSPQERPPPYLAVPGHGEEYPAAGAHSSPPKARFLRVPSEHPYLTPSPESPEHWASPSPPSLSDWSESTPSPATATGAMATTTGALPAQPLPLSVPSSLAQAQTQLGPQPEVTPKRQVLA

In the case of `COc1ccc([Si](C)(C)[C@@H]2[C@@H](CC(=O)N3Cc4ccccc4C[C@H]3CO)O[C@]3(C(=O)N(Cc4cccc(N5CCC5=O)c4)c4ccccc43)[C@H]2C)cc1`, the composite z-score is 1.55 in [1]; 1.95 in assay [5]; -0.0963 in assay [7]; 0.954 in [8]; 0.87 in assay [9]; 0.0227 in assay [10]. The z-score in assay [2] is 0.0342 (inactive); in assay [3] it was 0.589 (inactive); in assay [4], 1.59 (inactive); in [6], -0.509 (inactive).

For the molecule `O=C(O)[C@H]1C[C@H]2C(=O)N3CCC[C@H]3C(=O)N2[C@H]1c1ccc(O)cc1`, the composite z-score in [1] was -0.57; in assay [5] it was 0.631; in assay [7], 0.0212; in assay [8], -0.571; in assay [9] it was -1.23; in assay [10], -0.268. Further, the z-score in assay [2] is 0.428 (inactive); in [3] it was -0.613 (inactive); in assay [4], 0.333 (inactive); in assay [6], 0.863 (inactive).

With `C=CCC(OC(C)=O)[C@@H]1[C@@H](N(Cc2ccc(-c3cccc(C(F)(F)F)c3)o2)C(=O)c2cccc3ccccc23)c2cc(OCCCO)ccc2N1C(=O)Cc1ccc2ccccc2c1` (stereo not given in full), the composite z-score in assay [1] was 0.263; in [5] it was 0.878; in assay [7] it was -0.106; in assay [8], 0.01; in [9], 0.0384; in assay [10] it was -0.146. Also, the z-score in assay [2] was 0.1 (inactive); in assay [3] it was -0.463 (inactive); in assay [4] it was 0.133 (inactive); in [6] it was -0.57 (inactive).

Turning to `C=CC[C@@]1(C(=O)N2CCCCC2)N=C(c2ccc(OCCCO)cc2)O[C@@H]1c1ccccc1CN=[N+]=[N-]`, the composite z-score in assay [1] turned out to be 1.55; in assay [5], 3.67; in assay [7] it was 0.178; in [8], 0.648; in assay [9] it was 1.08; in assay [10], 0.0528. Moreover, the z-score in assay [2] was -1.87 (inactive); in assay [3], 0.0315 (inactive); in assay [4] it was 0.819 (inactive); in assay [6], 0.912 (inactive).

With `COCCCNC(=O)[C@]1(Cc2ccccc2)N=C(c2ccc(OCCCO)cc2)O[C@@H]1c1ccccc1CN=[N+]=[N-]`, the composite z-score in assay [1] stood at 1.55; in assay [5] it was 3.59; in [7], 0.195; in assay [8] it was 0.53; in assay [9], 1.08; in [10], 0.0326. Further, the z-score in [2] was -2.05 (inactive); in assay [3] it was 1.05 (inactive); in assay [4], 0.842 (inactive); in assay [6] it was 1.03 (inactive).

With `COC(=O)c1c2oc(c1C(=O)OC)C(=O)NC1(CCCCC1)c1cn(nn1)C[C@H](Cc1ccccc1)NC(=O)N[C@H](CO)CC2`, the composite z-score is 1.27 in [1]; 2.86 in assay [5]; -0.186 in assay [7]; 0.322 in assay [8]; 0.705 in assay [9]; -0.171 in assay [10]. Further, the z-score was 0.517 (inactive) in assay [2], 0.718 (inactive) in [3], -0.466 (inactive) in assay [4] and 1.52 (inactive) in assay [6].

In the case of `[N-]=[N+]=Nc1ccccc1[C@H]1OC(c2ccc(OCCCO)cc2)=N[C@@]1(Cc1ccccc1)C(=O)N1CCOCC1`, the composite z-score in assay [1] came to 1.46; in assay [5] it was 3.23; in assay [7], 0.275; in [8], 0.449; in assay [9] it was 1.15; in assay [10], 0.0881. The z-score is -1.44 (inactive) in [2], -1.02 (inactive) in assay [3], 1.91 (inactive) in [4] and 0.551 (inactive) in assay [6].

As to `COc1cc2c(cc1OC)CN(C(=O)[C@H]1[C@@H]3C(=O)O[C@@H](c4ccccc4)[C@@H](c4ccccc4)N3[C@@H](c3ccccc3OCCO)[C@]13C(=O)Nc1ccc(C#CCCO)cc13)CC2`, the composite z-score was 1.52 in assay [1]; 1.61 in assay [5]; -0.0499 in [7]; 1.71 in [8]; 1.02 in [9]; -0.0531 in assay [10]. The z-score was 2.11 (inactive) in assay [2], -0.0834 (inactive) in assay [3], 3.66 (inactive) in assay [4] and -0.302 (inactive) in assay [6].

As for `CS(=O)(=O)CCOC(=O)C1=CC(CCCO)=CC(c2ccc(CN3CCCC3)cc2)N(Cc2cccc(OC(F)(F)F)c2)C=C1C(=O)OCCS(C)(=O)=O` (stereo not given), the composite z-score in assay [1] is 1.57; in assay [5], 2.62; in assay [7], 0.336; in assay [8], 0.738; in assay [9] it was 1.13; in assay [10], 0.172. In addition, the z-score in assay [2] is 0.441 (inactive); in assay [3], -12.9 (active); in assay [4] it was -0.805 (inactive); in assay [6] it was -1.05 (inactive).

Turning to `COC(=O)[C@@]1(Cc2ccc(OC)cc2)[C@H]2c3cc(C(=O)N4CCCC4)n(Cc4nc5ccccc5[nH]4)c3C[C@H]2CN1C(=O)c1ccccc1`, the composite z-score was 0.661 in assay [1]; 3.73 in [5]; 0.759 in assay [7]; -0.214 in assay [8]; 1.05 in assay [9]; 0.225 in [10]. In addition, the z-score in [2] was -0.0237 (inactive); in [3], 0.955 (inactive); in assay [4], 2.07 (inactive); in assay [6], 0.138 (inactive).

Take `CN1C(=O)C2C=CC(C(O)C=Cc3ccc([N+](=O)[O-])cc3)N(Nc3ccccc3)C2C1=O` (stereo not given): the composite z-score is 1.51 in [1]; 1.62 in assay [5]; 0.0849 in [7]; 0.577 in assay [8]; 1.12 in assay [9]; -0.0372 in assay [10]. Besides, the z-score is -0.131 (inactive) in assay [2], -1.18 (inactive) in [3], -0.656 (inactive) in assay [4] and -1.35 (inactive) in assay [6].

In the case of `O=C1OCCC=C[C@H]2OC34C=CCN(Cn5nnc6ccccc65)C(=O)[C@H]3N(CCO)C(=O)[C@@H]4C12` (stereo not given in full), the composite z-score is -0.312 in assay [1]; -0.316 in [5]; -0.135 in [7]; -1.26 in [8]; -0.491 in assay [9]; -0.345 in assay [10]. Besides, the z-score in [2] is -0.352 (inactive); in assay [3], 0.785 (inactive); in [4], -0.422 (inactive); in [6], 2.26 (inactive).

Take `CCCC[C@@H]1C[C@H]1[C@@H](NC(=O)c1cccnc1)c1ccc(Cl)cc1`: the composite z-score was -2.81 in assay [1]; 0.208 in assay [5]; -0.165 in assay [7]; -2.93 in assay [8]; -2.46 in assay [9]; -0.428 in assay [10]. In addition, the z-score was -25 (active) in [2], -15.4 (active) in [3], 0.887 (inactive) in assay [4] and -3.26 (inactive) in [6].

The values above are taken from PubChem BioAssay.
